Screens deposited in PubChem by Broad Institute.
Casp6 inh – inhibitors of human caspase-6. hit rate 0.53% among 350,000. purified caspase-6, Z-VEID-R110 cleavage fluorescence. inhibition, % at 12.5 µM. P55212. AID 686996;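 active = mean inhibition across replicates at least about 35%, with every replicate also reaching that limit, limit read from the data; inconclusive = only one of the two criteria met; inactive = neither criterion met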;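 also: 0% = median of neutral control wells and 100% = no fluorescence left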
Target sequence (P55212 24-179 limits assumed): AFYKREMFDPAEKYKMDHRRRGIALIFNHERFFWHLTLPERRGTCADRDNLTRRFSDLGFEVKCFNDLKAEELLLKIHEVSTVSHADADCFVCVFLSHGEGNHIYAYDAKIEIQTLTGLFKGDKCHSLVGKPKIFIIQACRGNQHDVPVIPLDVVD
Target sequence (P55212 194-293 limits assumed): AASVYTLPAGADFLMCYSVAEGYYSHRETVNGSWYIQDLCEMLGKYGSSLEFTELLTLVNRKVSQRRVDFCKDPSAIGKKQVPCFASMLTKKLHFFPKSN
PglD inh – inhibitors of Campylobacter jejuni PglD acetyltransferase; purified PglD enzyme, DTNB colorimetric CoA detection; hit rate 0.098% among 360,000; inhibition, % at 12.5 µM; in the data active = inhibition above about 16%, passing the limit was not always enough; inconclusive = no clear call, values can overlap the other calls
ALR inh – inhibitors of human sulfhydryl oxidase ALR. purified ALR, DTT oxidation, H2O2 HRP-luminol luminescence. inhibition, % (test concentration not listed). hit rate 3.8% among 290,000. AID 485317;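 active = mean replicate inhibition above about 79%, with every replicate also reaching it, limit read from the data; inconclusive = only one of the two criteria met; inactive = mean below limit and not every replicate reaching it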
Target sequence (P55789 whole entry, looked up): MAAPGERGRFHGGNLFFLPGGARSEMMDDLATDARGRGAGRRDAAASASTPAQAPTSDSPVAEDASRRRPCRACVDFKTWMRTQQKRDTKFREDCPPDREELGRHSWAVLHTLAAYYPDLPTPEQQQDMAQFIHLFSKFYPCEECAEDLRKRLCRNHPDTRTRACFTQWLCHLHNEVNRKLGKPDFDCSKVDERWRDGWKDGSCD
NSD2 HMT inh – blocks human histone methyltransferase NSD2 | inhibition, % at 12.5 µM | hit rate 0.54% among 310,000 | AID 743445 | NSD2 peptide methylation, AlphaScreen, 120 min; in the data active = inhibition above about 50%
CFTR F508del cor – correctors of CFTR F508del function in bronchial epithelial cells; CFBE cells, YFP halide quenching; stimulated with forskolin plus potentiator P3; % fluorescence drop versus neutral controls; activity (quench increase), % at 7.58 µM; hit rate 0.36% among 350,000;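 active = mean added fluorescence quench of at least 8% versus neutral control, with both replicates also reaching 8%; inconclusive = only one of the mean or replicate conditions met; inactive = mean below 8% and not both replicates reaching 8%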;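 also: cells transiently co-express mutant CFTR-F508del with the halide-sensitive YFP; corrector assay measuring rescue of mutant channel to the surface after 24 h compound exposure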
HIV Env fusion – inhibitors of HIV Env-mediated cell fusion; inhibition, % at 12.3 µM; AID 651610; hit rate 1.1% among 360,000; HeLa-JRFL Env/CEM21 cell fusion, luciferase;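 active = mean replicate inhibition score of at least 50 and every replicate individually at or above 50; inconclusive = only one of the two criteria met; inactive = mean below 50 and not all replicates reaching 50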;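 also: 0% = plate neutral controls and 100% = maraviroc near 300 nM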
Numbers without * were called inactive; i = inactive; u = inconclusive; x = no result given; [ ] = remark or other dose. An excerpt weighted towards active compounds, which were near 4.1% of everything screened.

SMILES	Casp6 inh	PglD inh	ALR inh	NSD2 HMT inh	CFTR F508del cor	HIV Env fusion
CCCC(=O)N1CC2(CN(C(=O)CC3CC3)C2)c2c(n(C)c3cc(OC)ccc23)[C@H]1CO	-0.8	x	x	x	2.9	x
Cc1oc(-c2cccc(Cl)c2)nc1CS(=O)(=O)CC(=O)NC1CC1	-1.6	9.7	89.7*	3.8	-4.3	5.6
Cc1ccc(C(=O)NCC(=O)OC(C)C(=O)Nc2ccc(N(C)C)cc2)cc1C (configuration not stated)	-1.6	x	99.0*	10.4	-0.9	6.3
COC(=O)CSc1nnc(COc2cccc3ccccc23)o1	0.8	6.7	-11.6	-4.0	-3.5	6.8
CN1C(=O)c2cc(NC(=O)Nc3ccccc3)ccc2OC[C@@H]2O[C@H](CC(=O)O)CC[C@H]21	x	x	x	x	x	-11.2[16.7 µM]
COc1ccc(COc2cc(-c3cccc(OC)c3)nc3ccc(NC(=O)c4ccc(OC)cc4)cc23)cc1	-1.3	-5.7	-21.3	x	8.2*	-8.6
C=CC[n+]1ccn(-c2nc3ccccc3nc2[N-]S(=O)(=O)c2cccs2)c1	-1.5	x	94.7*	-2.6	1.5	-2.5
O=[N+]([O-])c1cc(C(F)(F)F)ccc1NCCCCNS(=O)(=O)c1ccc2ccccc2c1	x	2.0	-1.6	1.2	x	62.3*
C[C@@H]1CCCCO[C@@H](CN(C)C(=O)CCC(F)(F)F)[C@@H](C)CN([C@H](C)CO)C(=O)c2cc(NC(=O)Nc3ccc4c(c3)OCO4)ccc2O1	1.2	-2.1	x	x	0.2	-10.1[16.7 µM]
c1ccc(-c2nc3ccccn3c2NCc2ccc3c(c2)OCO3)cc1	x	-1.0	81.1*	-1.4	x	-68.5
O=C(Nc1cccc(Cl)c1)N1C[C@H]2[C@@H](c3ccccc31)[C@H](CO)N2Cc1ccncc1	-1.6	1.7	x	x	-5.1	x
CCOc1cc2[nH]c(=S)n(CC3CCCO3)c(=O)c2cc1OCC (configuration not stated)	x	-3.6	95.2*	0.5	x	-34.8
C[C@@H]1CN([C@H](C)CO)S(=O)(=O)c2ccc(C3=CCCCC3)cc2O[C@@H]1CN(C)S(=O)(=O)c1cn(C)cn1	3.4	1.9	x	x	-2.5	x
COc1ccc2c3c(n(C)c2c1)[C@H](CO)N(C(=O)c1cnccn1)CC31CN(C(=O)c2ccncc2)C1	x	x	x	x	0.5	x
CCN1CCN(S(=O)(=O)c2ccc(Cl)c(C(=O)Nc3ccccc3N3CCCC3)c2)CC1	-10.1	3.0	x	8.8	2.3	80.5*
C[C@H]1CN([C@@H](C)CO)C(=O)c2cc(-c3ccccc3)cnc2O[C@H]1CN(C)Cc1cccnc1	0.8	-0.2	x	x	1.1	-8.7[16.7 µM]
NC(=O)C1CCN(CC(=O)Nc2ccccc2Sc2ccccc2)CC1	-1.5	x	-1.3	-0.4	x	-5.0
C=C(C)C(=O)Nc1cccc(C2=NOC3(C2)C[C@H](C(N)=O)N(C(=O)/C=C/C)C3)c1 (some centres not stated)	52.6*	3.9	x	x	2.1	17.2
CCN(CC)CCn1c(=S)[nH]c2ccccc2c1=O	x	-1.4	13.8	2.3	x	x
COCCN(C(=O)CSc1ccc2c(c1)OCCO2)c1c(N)n(CC(C)C)c(=O)[nH]c1=O	x	-3.8	94.3*	-0.8	-1.2	-3.2
Oc1ccc(Cc2ccc(Cl)cc2)c(O)c1	5.9	-4.9	96.5*	5.1	0.1	1.9
COc1cc(OC)c(OC)cc1CCC(C)NCCC(c1ccccc1)c1ccccc1 (configuration not stated)	0.7	5.7	-19.8	70.7*	2.6	80.5*
COc1ccc(S(=O)(=O)Cc2ccc(C(=O)N3CCN(c4ccccc4)CC3)o2)cc1	0.5	-3.1	88.5*	x	3.5	-2.5
C=COCCNC(=S)Nc1cccc(Cl)c1	2.0	x	-12.6	-10.1	0.1	3.2
C=CCC[C@H](Cc1ccc(F)cc1)C(=O)O[C@H](CNC(=O)[C@@H](CC=C)CC(=O)N(CCO)Cc1ccccc1)c1ccccc1	1.8	-0.7	0.7	x	2.8	129.2*
SMILES	Casp6 inh	PglD inh	ALR inh	NSD2 HMT inh	CFTR F508del cor	HIV Env fusion
CCCN(C)C[C@H]1OCCCC[C@@H](C)Oc2ccc(NC(=O)CCC(F)(F)F)cc2C(=O)N([C@H](C)CO)C[C@@H]1C	x	x	x	x	1.1	-2.2[16.7 µM]
C[C@H](CO)N1C[C@H](C)[C@H](CN(C)S(=O)(=O)c2ccc(F)cc2)OCCCC[C@H](C)Oc2ccc(NS(=O)(=O)c3cccs3)cc2C1=O	0.4	-2.3	x	x	0.2	-25.6[16.7 µM]
C[C@@H]1CN([C@@H](C)CO)C(=O)c2cc(NC(=O)CCCN(C)C)ccc2O[C@@H](C)CCCCO[C@H]1CN(C)S(=O)(=O)c1cccs1	0.1	-0.3	x	x	-1.0	-21.0[16.7 µM]
CCC(=O)Nc1cccc(-c2cn3ccccc3n2)c1	x	x	x	0.5	x	-25.2
Cc1cc(C(=O)NNC(=O)c2ccc(S(=O)(=O)N(C)C)cc2)c(C)o1	0.8	x	-64.1	-2.5	x	-27.1
Cc1nc(NS(=O)(=O)c2ccccc2)sc1NC(=O)Nc1ccc(Cl)cc1	4.6	-1.4	73.6	3.0	-3.1	-5.6
CN(C)c1ccc(/C=C(/NC(=O)c2ccccc2)C(=O)NCCN2CCOCC2)cc1	-1.6	1.2	99.3*	2.4	1.1	0.6
COc1ccccc1C#Cc1ccc2c(c1)O[C@@H](CN(C)Cc1ccncc1)[C@@H](C)CN([C@H](C)CO)S2(=O)=O	-2.1	-4.8	x	x	6.4	u
C[C@H](CO)N1C[C@H](C)[C@@H](CN(C)C(=O)c2ccncc2)Oc2ncc(C#CC3CC3)cc2C1=O	x	x	x	x	1.3	-9.0[16.7 µM]
CCCNC(=O)C[C@H]1CC[C@@H]2[C@H](COc3ccc(NC(=O)c4cc(F)cc(F)c4)cc3C(=O)N2C)O1	x	1.0	x	x	0.6	15.3[16.7 µM]
O=C(C[C@H]1CC[C@@H]2[C@H](COC[C@H](O)CN2S(=O)(=O)c2ccccc2)O1)NCCN1CCCC1	-1.8	x	x	x	0.0	x
O=[N+]([O-])c1nn(-c2ccc3c(c2)OCCO3)n(O)c1=Nc1ccccc1	0.0	x	-10.1	5.1	x	-9.9
O=C(CSc1nc2nn(-c3ccccc3)c(=O)c-2c2n1CCCCC2)Nc1ccc(OC(F)F)cc1	-2.8	-2.1	47.8	0.7	8.1*	27.9
CCN(CC)S(=O)(=O)c1cccc(-c2n[nH]c(=S)n2/N=C/c2ccc(OC(F)F)cc2)c1	-2.6	x	97.7*	7.9	x	-7.1
CC(C)COn1c(=S)[nH]c2ccccc2c1=O	x	6.2	96.8*	-1.5	x	-25.0
O=C(C[C@@H]1CC[C@@H](NS(=O)(=O)c2ccccc2)[C@H](CO)O1)N1CCN(c2ccccc2)CC1	-0.6	x	x	x	3.2	x
C[n+]1c(-c2ccccc2)cc2c(=Cc3ccccc3)c3ccccc3n21	52.7*	x	x	24.4	3.6	45.8
O=C(NC1CCCC1)C1CCCN1S(=O)(=O)c1cccc2cccnc12 (configuration not stated)	-2.3	1.3	89.0*	x	0.4	4.1
Cc1ccc(-n2nnnc2SCn2nnc3ccccc3c2=O)c(C)c1	x	-1.7	0.1	4.6	x	75.5*
O=C(C[C@@H]1C=C[C@@H](NS(=O)(=O)c2ccccc2)[C@H](CO)O1)NCc1ccncn1	-1.7	1.3	x	x	-0.6	3.0[16.7 µM]
CO[C@@H](CN(C)S(=O)(=O)c1ccc(C)cc1)[C@H](C)CN([C@H](C)CO)S(=O)(=O)c1cccc(Cl)c1	2.8	-2.4	x	x	15.0*	x
CCc1c(O)nc(SCC(=O)Nc2ccc(Br)cc2)n(-c2ccc(C)cc2)c1=O	3.1	6.3	96.0*	16.4	-0.8	-6.9
Cc1ccc(/C=C2/C(=N)N3N=C(CC(=O)N4CCCC4)SC3=NC2=O)cc1	-1.8	0.5	97.4*	1.5	1.2	2.2
O=C([C@@H]1[C@@H](CO)[C@@H]2Cn3c(cccc3=O)[C@@H]2N1Cc1cc(F)ccc1F)N1CCOCC1	48.8*	1.3	x	x	x	-26.3[16.7 µM]
